Bead autofluor – compound fluorescence in toxin protease inhibitor counterscreen; compound autofluorescence counterscreen, microsphere flow cytometry; stronger effect = higher value; fluorescence intensity (concentration not given with the values); 3.1% of 360,000 active; in the data active = fluorescence intensity above about 16000
Anthrax LF inh2 – Bacillus anthracis LF protease inhibitors, primary screen, biochemical, multiplex microsphere, MLPCN library | Lethal factor (Bacillus anthracis), P15917 | multiplex microsphere protease cleavage assay | inhibition, % at 10 µM | 0.12% of 360,000 active | AID 588501, 2011; in the data active = inhibition above about 30%; note: plate controls were buffer without enzyme for full effect and enzyme alone for no effect
Target sequence (P15917 whole entry, looked up): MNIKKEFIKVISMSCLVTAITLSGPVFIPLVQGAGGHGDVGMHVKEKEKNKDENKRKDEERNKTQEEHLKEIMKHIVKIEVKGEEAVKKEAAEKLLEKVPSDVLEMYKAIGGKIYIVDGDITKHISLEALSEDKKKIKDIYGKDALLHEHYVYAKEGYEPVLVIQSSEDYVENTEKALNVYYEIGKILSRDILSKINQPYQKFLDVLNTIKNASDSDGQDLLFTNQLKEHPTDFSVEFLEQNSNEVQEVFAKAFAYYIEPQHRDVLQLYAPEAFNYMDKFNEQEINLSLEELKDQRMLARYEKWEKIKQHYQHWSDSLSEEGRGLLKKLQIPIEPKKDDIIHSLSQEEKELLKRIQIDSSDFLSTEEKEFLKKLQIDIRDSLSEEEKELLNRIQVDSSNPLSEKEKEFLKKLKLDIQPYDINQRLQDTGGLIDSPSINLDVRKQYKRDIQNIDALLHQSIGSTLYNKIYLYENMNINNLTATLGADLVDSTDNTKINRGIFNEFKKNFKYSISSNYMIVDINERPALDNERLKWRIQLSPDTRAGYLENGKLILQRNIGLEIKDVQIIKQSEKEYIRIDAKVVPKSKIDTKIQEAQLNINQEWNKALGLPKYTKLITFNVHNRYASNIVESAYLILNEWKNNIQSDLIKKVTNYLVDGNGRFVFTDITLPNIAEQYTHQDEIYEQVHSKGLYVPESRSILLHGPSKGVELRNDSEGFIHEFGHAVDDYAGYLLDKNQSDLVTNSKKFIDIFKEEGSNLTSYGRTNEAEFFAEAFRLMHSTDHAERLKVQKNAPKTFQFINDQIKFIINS
BoNT F protease – BoNT/F light chain protease inhibitors, primary screen, biochemical, flow cytometry, MLPCN library; inhibition, % at 10 µM; 0.22% of 360,000 active; Botulinum neurotoxin type F light chain protease (Clostridium botulinum); Multiplex microsphere protease cleavage assay; in the data active = inhibition above about 35%, passing the limit was not always enough; note: plate controls were buffer without enzyme for full effect and enzyme alone for no effect
BoNT A protease – BoNT/A light chain protease inhibitors, primary screen, biochemical, flow cytometry, MLPCN library. multiplex microsphere protease substrate cleavage. inhibition, % at 10 µM. 0.17% of 360,000 active. AID 588499, 2011; in the data active = inhibition above about 30%; note: plate controls were buffer without enzyme for full effect and enzyme alone for no effect
BH1578 lux ind – inducers of Vibrio cholerae quorum light production without autoinducers, primary screen, BH1578 luxS cqsA deficient, single point | V. cholerae BH1578 lux reporter, luminescence, 6 h | activation, % at 18.7 µM | 0.16% of 350,000 active | AID 588436, 2011; in the data active = activation mostly above about 9.7%, no sharp cut-off
BoNT-A LC CP2 – BoNT/A light chain protease inhibitors, confirmation, biochemical, flow cytometry, cherry pick 2; shares compounds with BoNT A protease; multiplex microsphere protease cleavage assay; inhibition, % at 10 µM; 10% of 150 active; AID 602325, 2012; in the data active = inhibition above about 24%
Anthrax LF CP2 – Bacillus anthracis LF protease inhibitors, confirmation, biochemical, multiplex microsphere; inhibition, % at 10 µM; shares compounds with BoNT A protease; 7% of 150 active; multiplex microsphere protease cleavage assay; AID 602327, 2012
BoNTF LC inh 2 – BoNT/F light chain protease inhibitors, confirmation, biochemical, flow cytometry, cherry pick 2; 7% of 150 active; AID 602336, 2012; shares compounds with BoNT A protease; inhibition, % at 10 µM; multiplex microsphere protease cleavage assay
* = called active by the depositor; i = inactive; ? = inconclusive; / = no result shown. Most compounds without a hit are left out; they make up all but 3.5% or so of the library. Cut-off read from the data, not from the text of the source, unless noted: active = inhibition above about 25%; inactive = the rest.

SMILES	Bead autofluor	Anthrax LF inh2	BoNT F protease	BoNT A protease	BH1578 lux ind	BoNT-A LC CP2	Anthrax LF CP2	BoNTF LC inh 2
CCn1c2ccccc2c2cc(NC(=O)CSc3nnc(-c4ccc(OC)c(OC)c4)n3N)ccc21	?	12	-20	3	/	/	/	/
Cc1cc2nc(-c3cccc(Cl)c3)c(Cc3ccsc3)n2c(C)c1Br	6217	3	-6	3	/	9	-5	2
COc1ccc(C(CNC(=O)c2ccc(OC)c(S(=O)(=O)N3CCCC3)c2)N2CCCC2)cc1 (stereo not drawn)	21380*	1	40*	-12	-2	-17	2	24
COc1ccc(-c2nc3cc(C)c(Br)c(C)n3c2Cc2ccccc2C(F)(F)F)cc1OC	5906	-8	-7	1	/	2	-2	-2
CCN(CC)c1ccc(-c2sc(Nc3ccccc3)n[n+]2-c2ccc(F)cc2)cc1	17190*	44*	1	27	i	7	14	3
COC(=O)c1ccccc1-c1c2ccc(=N)cc-2oc2cc(N)ccc12	34738*	61*	62*	9	i	15	-9	-35
Cc1ccn2c(C(C)O)nnc2c1 (stereo not drawn)	3540	-11	-3	0	i	/	/	/
NC(=O)c1ccccc1NC(=O)C1CCCO1 (stereo not drawn)	3317	2	-21	-4	i	/	/	/
O=C(Cc1ccccc1)c1ccccn1	10134	23	-5	33*	/	33*	29*	3
COc1ccc(C(CNC(=O)c2cc(S(=O)(=O)N3CCCCC3)ccc2C)N2CCCC2)cc1 (stereo not drawn)	19413*	10	45*	-4	-1	-13	3	35*
COc1ccc(C(CNC(=O)c2cccc(S(=O)(=O)N3CCCCC3)c2)N2CCCC2)cc1 (stereo not drawn)	9930	-4	9	-5	i	0	-2	-2
Cc1cc2ccccc2n1CCNC(=O)C1CCCCC1	2400	27	-27	96*	1	4	2	6
O=C(Nc1ccccc1N1CCOCC1)C1CCCO1 (stereo not drawn)	3643	-2	-7	0	-7	/	/	/
CCN1CCN(C(c2cccs2)C(C)NC(=O)CC(C)C)CC1 (stereo not drawn)	9515	-2	9	0	i	/	/	/
O=C(NC1(C(F)(F)F)NC(=O)N(c2ccc(F)cc2)C1=O)c1cccs1 (stereo not drawn)	2618	1	-13	-1	0	/	/	/
O=C1C2ON(c3ccccc3)C(c3ccncc3)C2C(=O)N1c1ccc(N2CCOCC2)cc1 (stereo not drawn)	4223	-7	-1	0	0	/	/	/
Nc1c(C(=O)c2ccc(Cl)cc2)oc2ccccc12	2088	-3	-7	-1	0	/	/	/
CCN(CC)c1ccc(C=Nc2cccc(S(=O)(=O)N3CCOCC3)c2)c(O)c1	3355	46*	17	51*	-13	16	14	5
O=C(Nc1cccc(Cl)c1)OCc1cn(-c2ccccc2)nn1	5337	-11	-4	0	i	/	/	/
CC1CCCC(C)N1C(=O)COC(=O)c1ccc2ccccc2n1 (stereo not drawn)	4940	-4	9	4	-2	/	/	/
CCc1cc(C(=O)OC)c(NC(=O)CSc2nccn2C)s1	4198	5	-2	1	0	/	/	/
Cc1cc2ccccc2n1CCNC(=O)C1CC1	3417	44*	23	69*	0	9	10	4
CCCCc1ccc(Nc2nc(CCC)cc(=O)[nH]2)cc1	2387	0	-7	0	i	/	/	/
Cc1oc(-c2cccc(Cl)c2)nc1CN1CCC(C(=O)NCC2CCCO2)CC1 (stereo not drawn)	8657	-1	0	1	0	/	/	/
CCOc1ccc(CC(=O)NCc2ccc3c(c2)cc(C)n3C)cc1	2221	-8	-29	81*	-1	3	-1	5
SMILES	Bead autofluor	Anthrax LF inh2	BoNT F protease	BoNT A protease	BH1578 lux ind	BoNT-A LC CP2	Anthrax LF CP2	BoNTF LC inh 2
COc1ccc(-c2nc3cc(C)c(Br)c(C)n3c2Cc2ccsc2)cc1OC	4388	0	-4	2	/	3	-2	-7
COc1ccc(C(=O)NCc2ccc3c(c2)cc(C)n3C)cc1	1203	-37	-82	95*	0	8	9	13
COc1ccc2c(c1)nc(-c1cccc(Br)c1)c(=O)n2C(c1ccccn1)c1nc2ccccc2[nH]1 (stereo not drawn)	3816	24	-2	30*	/	12	8	10
CC1CCCC(C)N1c1ccc(S(=O)(=O)N2CCOCC2)cc1Cl (stereo not drawn)	3782	0	-15	-6	0	/	/	/
COc1ccccc1NS(=O)(=O)c1ccc(C(=O)NCCCN2CCCC2=O)cc1	9000	3	-2	-1	i	/	/	/
Cn1c(N)c(C(=O)COC(=O)COc2ccc3ccccc3c2)c(=O)n(C)c1=O	3322	-4	-1	0	0	/	/	/
COc1ccccc1Cc1c(-c2ccc(C#N)cc2)nc2c(Cl)cc(C(F)(F)F)cn12	10081	8	1	9	/	11	3	1
COc1ccccc1C(CNC(=O)c1ccc(C)c(S(=O)(=O)N2CCCCC2)c1)N1CCCC1 (stereo not drawn)	71619*	-2	-12	-89	-1	-7	2	25*
Cc1cc2cc(CNC(=O)Nc3ccc(Cl)c(Cl)c3)ccc2n1C	2226	-117	-123	35*	0	10	-6	-38
Cc1cc2nc(-c3cccc(Br)c3)c(Cc3ccsc3)n2c(C)c1Br	4588	-7	-8	1	/	4	1	7
Cc1ccc(NC(=O)C(C)C(=O)Nc2ccc(C)cc2)cc1	4833	-5	0	0	1	/	/	/
CNC(=S)NC1(C)CCS(=O)(=O)C1 (stereo not drawn)	3989	3	-12	0	1	/	/	/
Cc1onc(-c2ccccc2Cl)c1C(=O)NCc1ccc2c(c1)cc(C)n2C	2004	-75	-87	83*	i	49*	20	-40
O=C(N/N=C/c1ccc(Cl)cc1)c1ccc2nc[nH]c2c1	3634	3	-4	0	-1	/	/	/

Compound activity from PubChem.
